Source: PubChem BioAssay
Hits are enriched below; roughly 22% of the tested compounds scored in any of these assays.
CYP2C9 activ – human CYP2C9 activators, primary screen, biochemical, luminescence. recombinant CYP2C9, luciferin-H conversion; active compounds read high; factor 1 = untreated enzyme, 0 = blocked. 1.4% of 96,000 active. activation factor at 5 µM. Cytochrome P450 2C9 (Homo sapiens), P11712;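 active means activation factor of 2 or more for CYP2C9 at a 5 µM dose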
CYP2C19 inhib – blockers of cytochrome P450 2C19 activity – biochemical, luminescence, ADME assay, primary screen. AID 778, 2007. CYP2C19 Supersomes, luciferin-H EGE luminescence, 30 min. inhibition, % at 5 µM. P33261. 21% of 96,000 active;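 active means CYP2C19 inhibition above a set limit at 5 µM in the primary screen, cut at about 50% in these data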
Target sequence (P33261 whole entry, looked up): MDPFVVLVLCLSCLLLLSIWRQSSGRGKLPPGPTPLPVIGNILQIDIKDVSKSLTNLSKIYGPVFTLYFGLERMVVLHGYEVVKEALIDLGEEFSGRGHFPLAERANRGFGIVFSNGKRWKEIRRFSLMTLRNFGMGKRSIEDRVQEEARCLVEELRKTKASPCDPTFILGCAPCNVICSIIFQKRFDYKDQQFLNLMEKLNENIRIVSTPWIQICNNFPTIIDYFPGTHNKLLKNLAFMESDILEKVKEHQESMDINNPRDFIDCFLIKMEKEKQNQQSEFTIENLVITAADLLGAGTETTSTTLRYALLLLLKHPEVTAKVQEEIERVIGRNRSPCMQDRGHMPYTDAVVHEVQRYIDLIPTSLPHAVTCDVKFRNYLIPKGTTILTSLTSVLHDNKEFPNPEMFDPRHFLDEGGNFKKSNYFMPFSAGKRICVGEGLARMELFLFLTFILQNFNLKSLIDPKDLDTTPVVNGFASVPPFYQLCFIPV
CYP2C9 inh – blockers of cytochrome P450 2C9 activity – biochemical, luminescence, ADME assay, primary screen | CYP2C9 Supersomes, luciferin-H conversion | inhibition, % at 5 µM | 20% of 96,000 active;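 active means blocking of liver enzyme CYP2C9 beyond about 50% at 5 µM, limit read from the data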
CYP2C19 act – human CYP2C19 activators, primary screen, biochemical, luminescence; Cytochrome P450 2C19 (Homo sapiens), P33261; recombinant CYP2C19, luciferin-H EGE luminescence; active compounds read high; 0 = fully inhibited enzyme, 1 = untreated enzyme; activation factor at 5 µM; 96,000 tested, under 10 active;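 active means activation factor of at least 2 at 5 µM in the primary screen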
Measles CPE – compounds protecting cells from measles virus cytopathic effect, primary screen, measles RdRp inhibitor project, single point, MLSMR library, absorbance; 1.5% of 140,000 active; Measles virus-infected cells, CPE protection; protection (pct of control), % at 4 µM; AID 841, 2007; in the data active means protection mostly above about 24%, no sharp cut-off; inactive means mostly below about 26%
Hits are given with their value; - = inactive; . = no result given.

SMILES	CYP2C9 activ	CYP2C19 inhib	CYP2C9 inh	CYP2C19 act	Measles CPE
COc1cccc(OC)c1OCCCOc1c(OC)cccc1OC	-	76	-	-	-
CCOC(=O)C1=C(C)NC2=C(C(=O)CCC2)C1c1cc(OC)ccc1OC (configuration not stated)	-	79.2	88.4	-	-
CC(=O)/C(=N\Nc1ccc(Cl)cc1)Sc1nnc(-c2ccccc2)n1-c1ccccc1	.	.	.	.	-
O=C(NCc1ccccc1)NC1(C(=O)N2CCN(c3ccccc3)CC2)CCCCC1	-	57	-	-	-
O=c1cc(CO)oc(C(Nc2ccccn2)c2ccc(C(F)(F)F)cc2)c1O (configuration not stated)	-	-	-	-	-
Cc1c(NC(=S)Nc2ccccc2C(F)(F)F)cccc1[N+](=O)[O-]	.	.	.	.	41
COc1ccc(CNC(=O)CCCc2ccccc2)cc1	.	.	.	.	31.2
CC(C)(C)NC(=O)c1cc(C(C)(C)C)c(O)c(C(C)(C)C)c1	.	.	.	.	-
CCOC(=O)CNC(=O)c1c(C)nn(-c2ccccc2)c1Cl	-	-	-	-	-
COc1cccc(CC(NC(C)=O)C(=O)NC2CCN(c3nnnn3-c3ccccc3)CC2)c1 (configuration not stated)	-	-	-	-	-
CCOC(=O)C(C)(C)N(Cc1cccc(C)c1)S(=O)(=O)c1ccc(Cl)c([N+](=O)[O-])c1	.	.	.	.	-
CN(C)c1ccc(CNn2cnnc2)cc1	-	-	-	-	-
CCOC(=O)C(CC)(CC)/C(C)=N/NC(=O)CC#N	-	71.9	-	-	-
Cc1ccc2nc(SCc3nnc(-c4ccccc4Br)o3)[nH]c2c1	-	83	75	-	-
O=C(NCCC1=CCCCC1)c1ccc(Br)o1	-	90	59	-	-
CCNS(=O)(=O)c1ccc(NC(=O)c2cccnc2)cc1	-	-	78	-	-
COc1ccc(-c2[nH]c(-c3cccc(OC)c3)nc2SCC(=O)NCc2ccco2)cc1	-	94	84	-	-
CCOC(=O)c1ccc(NC(=O)CCc2nc(-c3cccc(C)c3)no2)cc1	-	-	52	-	-
COc1ccc(C(=O)Nc2oc(-c3ccccc3)c(-c3ccccc3)c2C#N)cc1	-	-	76.8	-	-
O=C1N(c2ccccc2)C(c2ccc(Cl)cc2)N2CCCN12 (configuration not stated)	.	.	.	.	-
O=C(NC(Cc1ccccc1)c1ccc2c(c1)OCCCO2)c1ccccc1 (configuration not stated)	-	-	65.0	-	-
Cc1ccccc1OCc1nc(-c2ccc(-n3cccc3)cc2)no1	-	-	-	-	-
COc1ccccc1C(=O)NCC(=O)n1nc(C)cc1C	3	-	-	-	-
CC1=C(C#N)C(NC(=O)c2ccc(Cl)cc2)(C(F)(F)F)C(=O)N1 (configuration not stated)	.	.	.	.	-
Cc1ccccc1C(C(=O)NCc1ccccc1)N(Cc1ccco1)C(=O)c1ccccn1 (configuration not stated)	-	53.5	-	-	-
SMILES	CYP2C9 activ	CYP2C19 inhib	CYP2C9 inh	CYP2C19 act	Measles CPE
COc1ccc(C(O)c2nccn2Cc2ccccc2)cc1 (configuration not stated)	-	56.3	-	-	-
Cc1ccc2c(c1)c(=O)c1c3n2CCN(C(=O)CCl)C3CC1 (configuration not stated)	-	-	-	-	-
Nc1ccc(C(=O)N/N=C2\CCCc3c2[nH]c2ccccc32)cc1	-	-	-	-	-
CCOc1ccc(NC(=O)NCCCSC2CCCCC2)cc1	-	-	-	-	-
CCOc1ccc(-n2c(SCC(=O)Nc3ccc4c(c3)OCO4)nc3c(c2=O)SCC3)cc1	-	-	59	-	.
COc1ccccc1C1CC(c2ccc(C)cc2)Nc2ncnn21 (configuration not stated)	-	88	-	-	.
Cc1cc(C(=O)NC(C)c2ccncc2)no1 (configuration not stated)	-	-	-	-	-
COc1cc2nc(C3CCC3)n(NC(=O)C3CCC3)c(=O)c2cc1OC	-	-	-	-	-
Fc1ccc(CSc2nnc(Cc3sc(-c4ccccc4)nc3-c3ccccc3)o2)cc1	-	-	72.4	-	-
O=C(O)CSC1CC(=O)N(c2ccc(Cl)c(Cl)c2)C1=O (configuration not stated)	-	63.7	-	-	-
Cc1nc(N)sc1-c1csc(Nc2ccccn2)n1	-	-	61	-	-
Clc1ccc(OCCn2ccnc2)c(Cl)c1	-	95	96	-	-
Cc1ccc(N(CC(=O)NCc2ccco2)S(=O)(=O)c2ccccc2)cc1	-	93.9	91.6	-	-
COc1ccc(NC(=O)Cn2nnc(-c3ccccc3NC(=O)C3CC3)n2)cc1	-	94	-	-	-
COc1cc(-n2cnnn2)ccc1S(=O)(=O)N1CCOCC1	-	-	-	-	-
CN(CC(=O)Nc1ccccc1Br)Cc1nc2ccccc2c(=O)[nH]1	-	83	81	-	-
CCOC(=O)C1CCCN(C(=S)Nc2ccc(C)cc2C)C1 (configuration not stated)	-	84	-	-	-
N#CC1=C(N)SC(N)=C(C#N)C1c1ccnc2ccccc12	-	-	69.5	-	-
Cc1cc(C)cc(N(CC(=O)Nc2ccccc2-c2ccccc2)S(=O)(=O)c2ccccc2)c1	.	.	.	.	-
OCCN(CC(O)Cn1ccc2ccccc21)CC(O)Cn1ccc2ccccc21 (configuration not stated)	-	-	-	-	-
COc1ccc(S(=O)(=O)N2CCN(S(=O)(=O)c3ccc(C(F)(F)F)cc3)CC2)cc1C	-	-	-	-	-
CC(/C=N/NC(=O)c1cc(-c2ccccc2)nc2ccccc12)=C\c1ccco1	.	.	.	.	-
COc1ccc(OCCCC(=O)NCCc2ccc(OC)c(OC)c2)cc1	.	.	.	.	-
COc1ccc(OC)c(S(=O)(=O)N2CCN(C)CC2)c1	-	-	-	-	-
COc1cccc(C2C(C#N)=C(N)Oc3c2oc(CO)cc3=O)c1 (configuration not stated)	.	.	.	.	-
SMILES	CYP2C9 activ	CYP2C19 inhib	CYP2C9 inh	CYP2C19 act	Measles CPE
CCn1c(SCC(=O)NC2CCCCC2C)nnc1-c1ccc(OC)cc1 (configuration not stated)	-	71	68	-	-
Cc1ccc(CSCCNC(=O)CCSc2ccccc2)cc1	-	-	65	-	-
O=S(=O)(NC1CCCC1)c1ccc(S(=O)(=O)N(Cc2cccs2)CC2CCCO2)cc1 (configuration not stated)	-	97	97	-	-
O=C(Nc1ncc2c(n1)-c1ccccc1OC2)c1ccccc1Cl	-	-	-	-	-
CCOc1cc2[nH]c(=O)n(CCCCCC(=O)NCc3ccco3)c(=O)c2cc1OCC	-	-	-	-	-
CC(C)CC(c1nnnn1C(C)(C)C)N1CCN(C2CCCC2)CC1 (configuration not stated)	-	-	-	-	-
Cc1cccc(-c2nc(CSCC(=O)NCc3cccs3)c(C)o2)c1	-	-	-	-	-
CCCC(C)C(=O)Nc1ccccc1C(=O)OCC (configuration not stated)	-	-	-	-	-
